Test results reported in PubChem BioAssay.

target: Focal adhesion kinase 1 (Homo sapiens) (UniProt Q05397); experiment: PTK2 protein binding on printed compound slides – biochemical, small-molecule microarray, 635/667 nm fluorescence, BSA, DTT, primary screen (AID 1130); conditions: 635 nm fluorescence, higher = more signal;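 further: composite of spot emission at 667 nm and signal to noise over triplicate slides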
Sequence (Q05397 whole entry, looked up): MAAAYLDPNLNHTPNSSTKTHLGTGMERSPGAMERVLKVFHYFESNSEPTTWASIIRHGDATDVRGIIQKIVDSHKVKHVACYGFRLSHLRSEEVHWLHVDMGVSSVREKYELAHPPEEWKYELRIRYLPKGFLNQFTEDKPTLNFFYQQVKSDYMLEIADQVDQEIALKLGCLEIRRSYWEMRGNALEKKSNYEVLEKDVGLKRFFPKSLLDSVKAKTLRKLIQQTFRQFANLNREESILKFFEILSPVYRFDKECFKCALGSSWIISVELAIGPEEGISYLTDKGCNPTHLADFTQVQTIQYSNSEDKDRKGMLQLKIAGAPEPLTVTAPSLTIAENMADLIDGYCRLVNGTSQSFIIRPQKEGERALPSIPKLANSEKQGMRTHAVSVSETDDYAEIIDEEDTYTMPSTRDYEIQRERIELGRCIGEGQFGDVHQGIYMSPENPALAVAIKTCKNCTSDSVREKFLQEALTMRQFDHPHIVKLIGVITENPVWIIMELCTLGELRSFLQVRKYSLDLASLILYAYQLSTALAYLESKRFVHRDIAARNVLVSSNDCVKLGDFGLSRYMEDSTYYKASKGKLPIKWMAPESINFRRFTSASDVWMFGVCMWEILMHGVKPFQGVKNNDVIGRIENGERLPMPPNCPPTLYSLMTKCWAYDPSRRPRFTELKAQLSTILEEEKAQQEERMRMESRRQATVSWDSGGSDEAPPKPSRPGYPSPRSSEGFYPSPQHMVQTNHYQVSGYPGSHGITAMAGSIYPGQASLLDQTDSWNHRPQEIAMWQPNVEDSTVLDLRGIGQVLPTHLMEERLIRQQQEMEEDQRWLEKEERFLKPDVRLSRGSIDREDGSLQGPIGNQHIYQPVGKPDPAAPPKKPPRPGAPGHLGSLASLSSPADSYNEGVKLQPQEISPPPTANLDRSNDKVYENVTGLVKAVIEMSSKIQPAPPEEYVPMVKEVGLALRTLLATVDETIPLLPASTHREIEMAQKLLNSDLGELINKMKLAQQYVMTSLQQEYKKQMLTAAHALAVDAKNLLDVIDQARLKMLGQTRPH

| SMILES | composite z-score |
| --- | --- |
| CC(C)CNC(=O)[C@@H]1c2ccccc2C(=O)N(Cc2cc(C(F)(F)F)cc(C(F)(F)F)c2)[C@H]1c1ccc(CO)cc1 | 0.093 |
| O=C(CS)NCCCCCCNC(=O)[C@@H]1C[C@@H]2C(=O)N3CCC[C@H]3C(=O)N2[C@@H]1c1ccc(O)cc1 | 0.887 |
| CCCCCCc1nc(CCCc2cc3c(c(CCCCCC)n2)[Si](C(C)C)(C(C)C)OC3)cc2c1[Si](C(C)C)(C(C)C)OC2 | -0.0475 |
| O=C1O[C@H](c2ccccc2)[C@H](c2ccccc2)N2[C@H]1[C@@H](C(=O)NC[C@H](O)c1ccccc1)[C@]1(C(=O)Nc3ccc(C#CCCO)cc31)[C@H]2c1ccc(O)cc1 | -0.598 |
| C=C[C@@H](COC(C)=O)N(Cc1ccccc1[N+](=O)[O-])S(=O)(=O)c1ccc(Br)cc1 | 0.547 |
| O=C1N(CCS(=O)(=O)c2ccccc2)Cc2ccccc2C[C@]12N=C(c1ccc(OCCCO)cc1)O[C@@H]2c1ccccc1 | 0.342 |
| CCOC(=O)C1=C[C@@H](CC)N(S(=O)(=O)c2ccc(C)cc2)[C@H]1c1ccccc1 | 1.33 |
| Cc1ccc(S[C@]2(C(=O)NCc3ccccc3)CC(=O)N(Cc3ccccc3)[C@@H]2c2ccc(CO)cc2)cc1 | 0.691 |
| CC(C)c1ccc(NN2C(C(O)c3ccc(N(C)C)cc3)C=CC3C(=O)N(c4ccccc4)C(=O)C32)cc1 (centres undefined) | 0.0061 |
| CS(=O)(=O)CCOC(=O)C1=CC(c2ccc(CO)cc2)=CC(C2CC2)N(Cc2cc3c(cc2Br)OCO3)C=C1C(=O)OCCS(C)(=O)=O (centres undefined) | 0.608 |
| O=C1O[C@@H](c2ccccc2)[C@@H](c2ccccc2)N2[C@@H](c3ccc(OCCO)cc3)[C@]3(C(=O)Nc4ccccc43)[C@@H](C(=O)Nc3nc4ccccc4s3)[C@H]12 | 0.645 |
| CN(C)CCCCNC(=O)[C@H]1C[C@H]2C(=O)N[C@@H](Cc3ccccc3)C(=O)N2[C@H]1c1ccc(O)cc1 | -0.366 |
| C=CCC(OC(C)=O)[C@@H]1[C@@H](N(Cc2ccc(-c3ccccc3)cc2)C(=O)Cc2ccc(F)cc2)c2cc(OCCCO)ccc2N1C(=O)c1ccc2ccccc2n1 (some centres undefined) | -0.312 |
| COC(=O)[C@@]1(Cc2ccccc2N=[N+]=[N-])COC(c2ccc(OCCCO)cc2)=N1 | 0.676 |

tested on: Fibrinogen (Alexa647-labelled); experiment: Alexa647-fibrinogen binding to printed small molecules – biochemical, small-molecule microarray, 635/667 nm fluorescence, artefact control for SMM control-protein annotation, profiling panel (AID 1131); conditions: fibrinogen-A647 binding fluorescence, higher = more signal;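 further: z-score merges 667 nm fluorescence with per-spot signal-to-noise over triplicate slides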

| SMILES | composite z-score |
| --- | --- |
| CC(=O)Nc1cc(Br)ccc1C(=O)O | 0.805 |
| Cc1ccccc1C(O)C1C=CC2C(=O)N(C)C(=O)C2N1N1CCCCC1 (centres undefined) | 0.908 |
| [N-]=[N+]=NCc1ccccc1[C@@H]1OC(c2ccc(OCCCO)cc2)=N[C@]1(Cc1ccccc1)C(=O)N1CCCCC1 | 0.39 |
| COCC(=C=CC[C@H](O)c1ccc(OCCO)cc1)C[C@H](O)c1cc(Cl)cc(Cl)c1O | 0.799 |
| COC(=O)[C@@]1(Cc2ccc(OC)cc2)[C@H]2c3cc(C(=O)N4CCCC4)n(Cc4ccccn4)c3C[C@H]2CN1C(=O)c1ccccc1 | 0.8 |
| COc1ccc([Si](C)(C)[C@@H]2[C@@H](CCn3cc([C@H](O)c4ccccc4)nn3)O[C@]3(C(=O)N(Cc4ccc(N5C(=O)c6cccc7cccc5c67)cc4)c4ccccc43)[C@H]2C)cc1 | -0.151 |
| O=C1O[C@@H](c2ccccc2)[C@@H](c2ccccc2)N2[C@@H](c3ccc(O)cc3)[C@]3(C(=O)Nc4ccc(C#CC5(O)CCCCCC5)cc43)[C@@H](C(=O)N3CCCCCCC3)[C@H]12 | 0.962 |
| O=C1[C@]2(CO)C=C(Br)[C@@H](C[C@@H]2c2ccccc2)[C@@]12CO2 | 0.262 |
| COCCOC(=O)N1C(=O)[C@@]2(c3cc(C#CCCO)ccc31)[C@H](c1ccccc1OCCO)N1[C@H](c3ccccc3)[C@H](c3ccccc3)OC(=O)[C@H]1[C@@H]2C(=O)N1CCN(c2ncccn2)CC1 | 0.807 |
| CC=CC(O)C1C=CC2C(=O)N(c3ccccc3)C(=O)C2N1Nc1ccc(C(C)C)cc1 (centres undefined) | 0.831 |
| CC(c1ccccc1)C(O)C1C=CC2C(=O)NC(=O)C2N1Nc1ccccn1 (centres undefined) | 0.675 |
| C=CCC(OC(C)=O)[C@@H]1[C@@H](N(Cc2ccc(-c3cccc(C(F)(F)F)c3)o2)C(=O)c2ccc(C)cc2)c2cc(OCCCO)ccc2N1C(=O)c1ccc(-c2ccccc2)cc1 (some centres undefined) | -0.238 |
| COc1ccc([Si](C)(C)[C@@H]2[C@@H](CC(=O)N3CCC[C@H]3CO)O[C@]3(C(=O)N(C)c4c(Br)cc(C)cc43)[C@H]2C)cc1 | 0.935 |
| O=C1O[C@H](c2ccccc2)[C@H](c2ccccc2)N2[C@H]1[C@@H](C(=O)O)[C@]1(C(=O)Nc3ccc(C#CC4=CCCCC4)cc31)[C@H]2c1ccc(OCCO)cc1 | 0.98 |
| CCCNC(=O)[C@@]1(c2ccc([N+](=O)[O-])cc2)CC(=O)N(CC23CC4CC(CC(C4)C2)C3)[C@@H]1c1ccc(CO)cc1 | 0.356 |
| CC(C)C[C@@H]1NC(=O)[C@H]2C[C@@H](C(=O)NCCCCCCNC(=O)CS)[C@@H](c3cccc(OCCO)c3)N2C1=O | 0.855 |
| Cc1cc(C)c(C(O)C2C=CC3C(=O)N(C)C(=O)C3N2Nc2ccccc2)c(C)c1 (centres undefined) | 0.992 |
| O=C1OCCC=C[C@H]2OC34C=CCN(Cc5ccccc5)C(=O)[C@H]3N(CCCO)C(=O)[C@@H]4C12 (some centres undefined) | -0.887 |

| SMILES | composite z-score |
| --- | --- |
| COCCOC(=O)N1C(=O)[C@@]2(c3cc(C#CCC(C(=O)OC)C(=O)OC)ccc31)[C@H](c1ccc(O)cc1)N1[C@H](c3ccccc3)[C@H](c3ccccc3)OC(=O)[C@H]1[C@@H]2C(N)=O | 0.75 |
| COCCOC(=O)N1C(=O)[C@@]2(c3cc(C#CCC(C(=O)OC)C(=O)OC)ccc31)[C@H](c1ccccc1OCCO)N1[C@H](c3ccccc3)[C@H](c3ccccc3)OC(=O)[C@H]1[C@@H]2C(N)=O | 0.942 |
| C=CCNC(=O)[C@H]1[C@@H]2C(=O)O[C@@H](c3ccccc3)[C@@H](c3ccccc3)N2[C@@H](c2ccc(O)cc2)[C@]12C(=O)N(C(=O)OCCOC)c1ccc(C#CCCO)cc12 | 0.288 |
| CC(C)CNC(=O)[C@@H]1c2ccccc2C(=O)N(Cc2cc(C(F)(F)F)cc(C(F)(F)F)c2)[C@H]1c1ccc(CO)cc1 | -0.419 |
| O=C(CS)NCCCCCCNC(=O)[C@@H]1C[C@@H]2C(=O)N3CCC[C@H]3C(=O)N2[C@@H]1c1ccc(O)cc1 | -0.627 |
| CCCCCCc1nc(CCCc2cc3c(c(CCCCCC)n2)[Si](C(C)C)(C(C)C)OC3)cc2c1[Si](C(C)C)(C(C)C)OC2 | -1.14 |
| O=C1O[C@H](c2ccccc2)[C@H](c2ccccc2)N2[C@H]1[C@@H](C(=O)NC[C@H](O)c1ccccc1)[C@]1(C(=O)Nc3ccc(C#CCCO)cc31)[C@H]2c1ccc(O)cc1 | -1.07 |
| C=C[C@@H](COC(C)=O)N(Cc1ccccc1[N+](=O)[O-])S(=O)(=O)c1ccc(Br)cc1 | 0.619 |
| O=C1N(CCS(=O)(=O)c2ccccc2)Cc2ccccc2C[C@]12N=C(c1ccc(OCCCO)cc1)O[C@@H]2c1ccccc1 | 0.356 |
| CCOC(=O)C1=C[C@@H](CC)N(S(=O)(=O)c2ccc(C)cc2)[C@H]1c1ccccc1 | 0.928 |
| Cc1ccc(S[C@]2(C(=O)NCc3ccccc3)CC(=O)N(Cc3ccccc3)[C@@H]2c2ccc(CO)cc2)cc1 | -0.909 |
| CC(C)c1ccc(NN2C(C(O)c3ccc(N(C)C)cc3)C=CC3C(=O)N(c4ccccc4)C(=O)C32)cc1 (centres undefined) | 0.96 |
| CS(=O)(=O)CCOC(=O)C1=CC(c2ccc(CO)cc2)=CC(C2CC2)N(Cc2cc3c(cc2Br)OCO3)C=C1C(=O)OCCS(C)(=O)=O (centres undefined) | 0.896 |
| O=C1O[C@@H](c2ccccc2)[C@@H](c2ccccc2)N2[C@@H](c3ccc(OCCO)cc3)[C@]3(C(=O)Nc4ccccc43)[C@@H](C(=O)Nc3nc4ccccc4s3)[C@H]12 | 1 |
| CN(C)CCCCNC(=O)[C@H]1C[C@H]2C(=O)N[C@@H](Cc3ccccc3)C(=O)N2[C@H]1c1ccc(O)cc1 | 0.986 |
| C=CCC(OC(C)=O)[C@@H]1[C@@H](N(Cc2ccc(-c3ccccc3)cc2)C(=O)Cc2ccc(F)cc2)c2cc(OCCCO)ccc2N1C(=O)c1ccc2ccccc2n1 (some centres undefined) | 0.165 |
| COC(=O)[C@@]1(Cc2ccccc2N=[N+]=[N-])COC(c2ccc(OCCCO)cc2)=N1 | 0.492 |
